# Source: ChEMBL document CHEMBL4513216, “Probing the Open Global Health Chemical Diversity Library for Multistage-Active Starting Points for Next-Generation Antimalarials” (ACS Infect Dis, 2020)
# The whole screen tested about 68,000 compounds, of which about 2,700 (4%) showed an effect of 50% or more. The entries come from a sample that favours strong results as a whole.
# Test system: Plasmodium berghei
# Assay: Screen against P. berghei liver stage (PbLuc), transformed with Luciferase, at 2uM
# Format: functional, HepG2
# Conditions: tested at 2 uM
row,SMILES,INHIBITION [%]
1,CCOC(=O)CSc1ccc(-c2nc(C)no2)cn1,70.75
2,CCN(Cc1nnnn1C1CC1)c1cc(C)ccc1C,55.43
3,Cc1ccc(N(C)CC(O)COCc2ccccc2F)c(C)c1 (stereo not drawn),25.92
4,CCC(C)S(=O)(=O)N1CCc2nc(C3CCNCC3)ncc2C1 (stereo not drawn),-0.83
5,CC(C)[C@@H]1CN(C(=O)NCc2ccco2)C[C@H]1NS(=O)(=O)N(C)C,28.95
6,O=C([C@H]1C[C@H]2OCC[C@H]2N(C(=O)c2cnccn2)C1)N1CCCCO1,-1.69
7,Cc1noc(C)c1CNc1ccc2nc(C3CC3)sc2c1,25.21
8,CCN(CC)c1nc(Nc2cccc(C(=O)O)c2)nc2ccccc12,22.51
9,CCOCCC(=O)N(Cc1ccncc1)C(C)CC (stereo not drawn),-35.26
10,COCCN1CCC2(CC1)CN(C(=O)c1ccco1)CCO2,45.22
11,Cc1cc(F)ccc1NC(=O)NCC(C)N1CCOCC1 (stereo not drawn),48.59
12,O=C(Cc1cccs1)N1CCCC(CNS(=O)(=O)Cc2ccccc2)C1 (stereo not drawn),-40.36
13,CCOc1ncccc1NC(=O)N1CCCN(C(=O)OC)CC1,12.81
14,Cc1nc(C)c(C(C)NCc2c(C(C)C)nn(C)c2N(C)C)s1 (stereo not drawn),-34.69
15,COCCC1COC2(CCN(C(=O)c3cccnc3)CC2)C1 (stereo not drawn),1.81
16,O=C(NCC1(Sc2ccccc2)CC1)c1cc[nH]n1,32.51
17,O=C(c1ccoc1)N1C[C@H]2CC[C@@]3(N=C(c4ccccc4)NC3=O)[C@H]2C1,-1.45
18,CCOc1cc(CN(C)CCC(=O)OC)ccc1OC(F)F,14.96
19,O=C(CO)N1CCCC2(CCC(=O)N(CC3CC3)C2)C1 (stereo not drawn),62.38
20,CN1CCc2nc(C3CCCN(S(=O)(=O)c4ccccc4)C3)ncc2C1 (stereo not drawn),64.55
21,CCOc1ccccc1CC(=O)N1C[C@@H](C(=O)O)[C@H](c2ccncc2)C1,-36.68
22,CC(C)=CCN1CCN(C(=O)COc2ccccc2)[C@H]2CS(=O)(=O)C[C@H]21,41.68

row,SMILES,INHIBITION [%]
1,COCC(=O)N1CCC2(CC1)COCCN2Cc1ccc(F)cc1,-5.65
2,Cc1csc2c(=O)n3c(nc12)CCN(C(=O)c1ccnn1C)CC3,19.07
3,O=C(Cn1cnnn1)NCC1(O)CCCc2ccccc21 (stereo not drawn),-4.62
4,Cc1nc(CC(=O)N2CCC(Nc3cccnn3)CC2)cs1,3.97
5,Cc1nc(CN2CCCC2c2noc(C3CC3)n2)nc2ccccc12 (stereo not drawn),22.29
6,COc1ccc(CN2CC[C@H]3[C@H]2CC(=O)N3Cc2cccc(C)n2)cc1,3.55
7,N#Cc1ccc(SCCC(=O)O)cc1,1.8
8,CCN1CCCC1CN(Cc1ccon1)CC1CCN(CCOC)CC1 (stereo not drawn),55.66
9,Cc1nc(C(C)C)sc1C(=O)N(C)Cc1cnn(C)c1,-35.11
10,O=C(Nc1cccnc1)C1Cc2nc(-c3ccsc3)sc2N1CC1CC1 (stereo not drawn),18.2
11,Cc1cccc(C)c1NC(=O)c1cccc(N(C)S(C)(=O)=O)c1C,-11.34
12,Cc1cc(C)n(C2CCCN(C(=O)Cc3cn4ccsc4n3)C2)n1 (stereo not drawn),20.57
13,CSCCc1n[nH]c2c1CN(S(=O)(=O)c1c(C)nn(C)c1C)CC2,59.8
14,N#Cc1c(Cl)nsc1NCc1cccnc1OCC(F)(F)F,5.94
15,CCOC1CCN(CC(=O)Nc2oc(C)c3c(C)n[nH]c(=O)c23)CC1,52.52
16,O=C(COc1ccc2cccnc2c1)N1CCN[C@H]2CS(=O)(=O)C[C@H]21,-7.4
17,O=C(NCCc1nnc2n1CCCCC2)N1CCC2(CCCC2)CC1,55.36
18,CC[C@@H](CO)Nc1nccc(-c2c[nH]c3cc(C(=O)OC)ccc23)n1,17.01
19,CC(CN1CCOCC1)NC(=O)N(C)Cc1ccc(Cl)s1 (stereo not drawn),2.8
20,CCC(=O)N1CCC(c2ncc3c(n2)CCNC3)CC1,95.75
21,CNC(=O)c1cccnc1NCCOc1ccccc1,-1.89
22,CC(c1cccc(F)c1)N1CCN(Cc2nccn2C)CC1 (stereo not drawn),0.46

row,SMILES,INHIBITION [%]
1,Cc1oncc1C(=O)NCC(c1ccccc1Cl)N1CCOCC1 (stereo not drawn),8.6
2,Cc1cccc(CN2C[C@@H]3COC[C@]3(CNC(=O)C3CCC3)C2)c1,55.92
3,Cc1ccc(OCC2CCCN(c3nc(CO)cs3)C2)cc1 (stereo not drawn),-43.42
4,CC(C)N1CCC(CC(=O)NCCc2cc(O)ncn2)CC1,60.59
5,Cc1cc(C2CCC2)nc(NCC(C)(C)N2CCCC2)n1,7.85
6,COCCn1cc2c(n1)C(CNCc1ccsc1)OCC2 (stereo not drawn),30.19
7,COc1c[nH]c(C(=O)Nc2nc(C(C)(C)C)cs2)cc1=O,34.71
8,CN(Cc1nnc(-c2ccco2)o1)C1CCCN(c2cccnn2)C1 (stereo not drawn),53.03
9,CNC(=O)CN1CCOCC2(C1)CN(C(=O)C(C)C)CCO2 (stereo not drawn),-6.94
10,CC(=O)N(C)c1nc(Cn2nnnc2C2CCCC2)cs1,-26.07
11,Cc1nc(C2CCCN(C(=O)c3c[nH]c(C(C)C)n3)C2)no1 (stereo not drawn),13.3
12,CCc1n[nH]c(C2CN(C(=O)c3ccc4c(c3)COC4)CCO2)n1 (stereo not drawn),-0.99
13,CC(C)(C)C(CCO)NC(=O)Nc1ccncc1 (stereo not drawn),6.84
14,Cc1cc(NC(=O)NCC(C(C)C)N2CCOCC2)n(C)n1 (stereo not drawn),11.63
15,O=C(Nc1ccccc1F)N1CCN(Cc2noc(C3CC3)n2)CC1,11.1
16,Cc1nn(CC(=O)Nc2ccc(F)cc2)c(N)c1C#N,58.12
17,Cc1cccc(-c2nccnc2C2CCN(C)CC2)c1C,-25.17
18,COc1ccc(CN2CCC(CO)(Cc3ccc(Cl)cc3)CC2)c(O)c1,36.34
19,COc1ccnc(N2CCN(C(=O)Cc3ccc(C)s3)CC2)n1,-9.9
20,Cc1cc(C(=O)N2CCOC[C@H](Oc3cccnc3)C2)c(C(F)(F)F)o1,19.42
21,Oc1nc(-c2cnccn2)nc2c1CCN(Cc1ccccn1)C2,19.47
22,Cc1nc(C2CCCN2C(=O)c2cc3c(s2)CCC3)no1 (stereo not drawn),16.89

row,SMILES,INHIBITION [%]
1,CC(=O)Nc1ccc(CNC2CC(=O)N(Cc3cccc(F)c3)C2)cc1 (stereo not drawn),-34.5
2,CCCN1CCN(C(=O)c2ccn(COc3ccc(F)cc3)n2)CC1,-15.49
3,CCN(Cc1ccc2c(c1)OCCO2)S(=O)(=O)N(C)C(C)C,63.95
4,O=C(Cc1cccs1)NCC1(O)CCSCC1,52.85
5,CCN(C)Cc1cccc(CNC(=O)CSCc2ccncc2)c1,-56.58
6,CCS(=O)(=O)N1C[C@H](c2nc(C)no2)C[C@H]2OCC[C@H]21,63.23
7,N#Cc1cccc(N2CC3(CCN(C(=O)c4ccncc4)C3)CC2=O)c1 (stereo not drawn),53.77
8,COc1cccc2sc(N3CC(OC(C)=O)C3)nc12,-5.98
9,COc1cc(N2CCC3(CC2)CC(N2CCOCC2)CO3)ncn1 (stereo not drawn),34.24
10,CCS(=O)(=O)N1CCCCC1c1nc(C(C)C)no1 (stereo not drawn),-28.84
11,Cn1cc(C[C@H]2[C@@H](OCC3CC3)CCN2C(=O)c2ccc[nH]2)cn1,-1.33
12,CCC1CN(CC(=O)NCCN(CC)CC)c2ccccc2S1 (stereo not drawn),18.23
13,CC(C)c1nc(C(=O)N2CCCC(N)CC2)cs1 (stereo not drawn),-66.05
14,NC(=O)C(NC1CCN(Cc2ccc(F)cc2)CC1)c1ccccc1 (stereo not drawn),-15.03
15,O=C1NCCCc2c1oc1ccc(O)c(CN3CCOCC3)c21,10.49
16,CCN(CC)CCN1CC[C@H]2OCC[C@@]2(C(=O)N2CCOCC2)C1,41.38
17,CN(C(=O)c1ccco1)C1CCC(NC(=O)OC(C)(C)C)CC1 (stereo not drawn),38.67
18,Cc1nc2ccccc2nc1CN1CCCC1c1c(C)nn(C)c1C (stereo not drawn),28.51
19,c1ccc(N2CC[C@@H]3CN(Cc4ccncc4)CCO[C@@H]3C2)cc1,-19.36
20,Cc1csc(CNC(=O)NCC(O)c2ccc(F)cc2F)n1 (stereo not drawn),-41.67
21,COCCC1(CO)CCCN(Cc2ccncc2)C1 (stereo not drawn),10.53
22,CCc1cc(NCCNC(C)=O)nc(N2CCCC2)n1,-36.65

row,SMILES,INHIBITION [%]
1,O=C1Nc2ccccc2CC12CCCN2Cc1ccc(C(F)(F)F)cc1 (stereo not drawn),-27.83
2,Cc1ccc(C(=O)N2CCCC(n3cncn3)C2)o1 (stereo not drawn),14.17
3,Cc1cccc(Nc2cccc(C3CCCN(Cc4ncc[nH]4)C3)n2)n1 (stereo not drawn),7.02
4,Cc1ccc(CNCC2Cn3nnc(-c4cccc(F)c4)c3CO2)o1 (stereo not drawn),-17.26
5,CC(=O)N1CCC(Oc2ccc(C#N)cn2)CC1,-1.02
6,CCCn1nccc1NC(=O)CN1CCc2c(nc(C(C)C)n2C)C1,56.12
7,CN(C)c1cc2c(nn1)CCN(C(=O)c1cc3c(s1)CCCC3)C2,28.39
8,Cn1cc(C(=O)N2CC[C@@H]3[C@@H]2CCN3Cc2cccnc2)cn1,-31.39
9,CN(C)CCN1CCC2(CCN(C(=O)c3cccnc3)CC2)C1=O,6.66
10,COc1cccc(CN2CCCC3(CCN(C(=O)N4CCCC4)C3)C2)c1 (stereo not drawn),50.17
11,CC(C)c1nnc2n1CCN(C(=O)c1ccc(CN(C)C)cc1)C2,50.72
12,CC(C)c1cc(C(=O)NCCN2CCCS2(=O)=O)n[nH]1,-61.61
13,CCc1n[nH]c(C2CN(C(=O)c3ccc(Cl)cn3)CCO2)n1 (stereo not drawn),22.69
14,O=S(=O)(c1ccc(F)cc1)N1CC[C@H]2[C@H]1CCN2c1ncccn1,31.96
15,CN1CC(=O)N(c2cccc(F)c2)CC12CCN(S(=O)(=O)C1CC1)C2 (stereo not drawn),-12.36
16,CN(Cc1ccco1)C[C@@H]1OC[C@H]2CN(Cc3nccs3)CC[C@H]21,59.03
17,O=C(NCCCn1ccnn1)C1CCCN(C2CCCC2)C1 (stereo not drawn),27.11
18,Cc1nc(N2CCCC(C)C2)nc2cc(S(C)(=O)=O)ccc12 (stereo not drawn),-24.78
19,Cc1cccc(C(=O)N2CCCCC2c2ccc(CN(C)C)cc2)n1 (stereo not drawn),-32.59
20,Cc1nnc(CNC(C)c2cc(C)c(F)c(C)c2)s1 (stereo not drawn),31.51
